High-throughput results from PubChem BioAssay.
KAT2A inh: inhibitors of human GCN5L2 histone acetyltransferase | GCN5L2 HAT assay, ThioGlo1 CoA-SH fluorescence | Potency, µM (highest dose often 58.9 µM), for inactives: at the top dose activity change, negative = inhibition, usual class: inhibitors | 390,000 tested, 0.21% active; also: potency is read from the fitted curve at half-maximal effect
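Titration-based screen in which CoA formation is detected via maleimide probe ThioGlo1 (50uM) turning fluorescent on thiol reaction; substrates H3(1-25) 75uM and acetyl-CoA 70uM, GCN5L2 20nM, 20 min incubation at room temperature.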
RGS4 inhibitor: inhibitors of human regulator of G protein signaling 4; P49798; Transcreener GDP fluorescence polarization, RGS4-accelerated GTP hydrolysis; Potency, µM (series often up to 114 µM), inactives show at the top dose activity change, negative = inhibition, actives largely listed as inhibitors; 390,000 tested, 0.039% active; AID 504845; also: potency is read from the fitted curve at half-maximal effect; nearly all actives have a fitted effect of over 75% in size
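MLSMR compounds (23 nl, pin-transferred) preincubated 10 min at room temperature with a 500nM (2x) first reagent, then RGS4 at 900nM (2x) plus Transcreener GDP mix added; fluorescence polarization (620/688 nm) read before and after 90 min at 30 °C.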
KCNH2 3.1 inh: blocks the human KCNH2 3.1 channel isoform | U2OS KCNH2 3.1, thallium flux FluxOr; active compounds read low | activity change, % (tested at about 1.8 µM) | 340,000 tested, 0.95% active | AID 720553;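 active = maximum activity change below -70%; inconclusive = maximum activity change from -70% to -50%; inactive = maximum activity change above -50%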;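 also: thallium influx rate constant from kinetic fluorescence after stimulation buffer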
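Channel expression came from 3.1 mutant virus (1.77 x 10^8 /mL) applied to suspended U2OS cells for 4 h. Flux was tracked with FluxOr dye plus Red40 quencher, and kinetic rate constants normalized to controls.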
Pin1 inhibitor: inhibitors of human Pin1. Pin1 FP peptide displacement, HiFluor488, 10 min. Potency, µM (doses to about 115 µM), for the others: at the highest dose activity, negative = inhibition, most hits filed as inhibitors. 390,000 tested, 0.009% active. AID 504891; active = well fitted inhibition curve with a large enough effect in the polarisation, with a control signal flat, not every such curve was filed as active; inconclusive = small, poorly fitted or top-dose-only effect, or effect the other way, or a change in a side signal; inactive = no such curve, though single readings can be large or run the other way; the % refers to the polarisation; also: potency is read from the fitted curve at half-maximal effect
Target sequence (Q13526 whole entry, looked up): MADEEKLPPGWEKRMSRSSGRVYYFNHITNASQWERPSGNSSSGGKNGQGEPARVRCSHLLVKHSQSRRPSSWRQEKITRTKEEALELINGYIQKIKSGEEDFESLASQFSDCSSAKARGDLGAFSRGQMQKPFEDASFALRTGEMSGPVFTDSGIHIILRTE
PGK inhibitor: blocks T. brucei phosphoglycerate kinase | Potency, µM (titrated, usually from 57.5 µM), for inactives: at the highest dose activity change, negative = inhibition, actives largely listed as inhibitors | 380,000 tested, 0.043% active | P07378 | AID 602233 | PGK/GAPDH coupled, Kinase-Glo luminescence, 60 min; also: potency is read from the fitted curve at half-maximal effect; nearly all actives have a fitted effect of over 60% in size
Target sequence (P07378 whole entry, looked up): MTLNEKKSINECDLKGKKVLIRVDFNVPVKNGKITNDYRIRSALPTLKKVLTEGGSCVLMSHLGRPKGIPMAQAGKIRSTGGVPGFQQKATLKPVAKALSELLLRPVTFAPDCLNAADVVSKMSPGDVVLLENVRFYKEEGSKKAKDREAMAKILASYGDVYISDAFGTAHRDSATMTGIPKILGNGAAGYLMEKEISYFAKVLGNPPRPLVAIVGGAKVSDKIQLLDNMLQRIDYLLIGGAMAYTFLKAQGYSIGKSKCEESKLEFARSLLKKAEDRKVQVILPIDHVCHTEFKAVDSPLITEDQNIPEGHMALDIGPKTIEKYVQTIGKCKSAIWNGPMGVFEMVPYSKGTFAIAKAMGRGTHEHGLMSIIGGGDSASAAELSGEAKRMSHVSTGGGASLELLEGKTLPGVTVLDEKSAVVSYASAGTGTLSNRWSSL
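Recombinant glycosomal PGK reaction used 1,3-bisphosphoglycerate generated in-well by GAPDH (100nM final) in 100mM TEA pH 7.6, 5mM MgCl2, 0.01% Tween-20. After 60 minutes at room temperature, ATP was read by Kinase-Glo Plus luminescence end-point.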
hERG WT inh: inhibitors of human wildtype KCNH2 potassium channel. Q12809. AID 720551. activity change, % at 1.84 µM. 340,000 tested, 0.37% active. U2OS, BacMam KCNH2, thallium flux FluxOr; active compounds read low;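 active = maximum activity change below -70%; inconclusive = maximum activity change between -70% and -50%; inactive = maximum activity change above -50%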
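U2OS cells were transduced with wild-type KCNH2 virus (2.03 x 10^8 / mL) for 4 h at room temperature, then cultured overnight at 37 C. Thallium flux was read with FluxOr dye. Rate constants were normalized to DMSO controls.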
Starred values were filed as active, the others as inactive; i = inactive; ? = inconclusive; nt = no result given; ! = not confirmed by another sample; [ ] = another dose, or the depositor's remark. Most compounds without a hit are left out; they make up all but 1.2% or so of the library. Unless noted, calls follow the shape of the dose curve; as a rule, active = well fitted curve in the direction sought with a large enough effect; inconclusive = small, poorly fitted or top-dose-only effect, or another doubt; inactive = no such curve, though single readings can be large; an effect the other way counts as inactive or inconclusive. % is scaled to controls: 0 for no effect and ±100 for the full control effect.

SMILES	KAT2A inh	RGS4 inhibitor	KCNH2 3.1 inh	Pin1 inhibitor	PGK inhibitor	hERG WT inh
CCOC(=O)C1=C(C)NC(=O)NC1c1cc(Br)c(O)c(OC)c1 (configuration not stated)	-3%	-29%	16	7%	1%	1
CCN(c1ccccc1)S(=O)(=O)c1ccc(NC(=O)c2cc(=O)c3cc(C)cc(C)c3o2)cc1	-6%	9%	nt	-4%	0%	nt
CCOC(=O)C(CC)Sc1ccc2nnc(-c3ccc(F)cc3)n2n1 (configuration not stated)	nt	-13%	nt	-1%	nt	nt
COc1ccc(CN2CCCC(CO)(Cc3ccc(F)cc3F)C2)cc1 (configuration not stated)	-5%	16%	-35	1%	-6%	32
CCOc1ccc(NC(=O)Nc2cnccn2)cc1	-1%	-6%	14	-4%	-4%	-7
Cc1cccc(N(CC(=O)N2CCN(c3ccccc3F)CC2)S(C)(=O)=O)c1	0%	20%	-85*	-1%	2%	-2
COc1cccc(-c2nc(CN3CCN(C(=O)c4ccco4)CC3)c(C)o2)c1OC	nt	nt	-90*	nt	i	-2
COc1ccc(OCC(=O)NC2CC(=O)N(c3cccc(OC)c3)C2)cc1 (configuration not stated)	2%	23%	nt	-7%	i	nt
CCN(CCCC(=O)c1ccc(F)cc1)CCc1ccccc1	21%	-10%	-90*	2%	-4%	?
Cc1cc(N2C3CCC2CC(O)(c2ccc(F)cc2)C3)nc(-c2ccccc2)n1 (configuration not stated)	-1%	9%	-72*	-4%	-6%	11
CCOc1ccc(CNC(=O)Cn2nc(C)c3nn(-c4ccc(Cl)cc4)c(C)c3c2=O)cc1OC	-4%	-10%	nt	7%	-1%	nt
Cc1ccnc(NS(=O)(=O)c2ccc(NC(=O)c3ccc(Cl)cc3[N+](=O)[O-])cc2)n1	-11%	48%	-134*	5%	-3%	-10
Cc1ccc2nc(NC(=O)Cn3nc(C)c([N+](=O)[O-])c3C)sc2c1	-5%	20%	-94*	-8%	8%	-8
N[C@@H](Cc1c[nH]c2ccc(O)cc12)C(=O)O	-4%	24µM*!	-10	5%	4%	-10
O=C(Nc1ccc(N2CCN(C(=O)c3ccccc3)CC2)cc1)c1cccs1	2%	-4%	-177*	1%	-3%	-136*
O=C(Nc1cccc(O)c1)c1ccc(Br)c(S(=O)(=O)N2CCCCC2)c1	-7%	12%	-92*	1%	5%	-10
CC1(C)Cc2c(C#N)c(SCCOc3ccccc3)nc(N3CCOCC3)c2CO1	-5%	24%	-85*	?	5%	-2
O=C(c1ccc(-c2cccc([N+](=O)[O-])c2)o1)N1CCN(c2ccc([N+](=O)[O-])cc2)CC1	-5%	-24%	-116*	5%	-8%	-111*
O=C(c1cc2cc(F)ccc2[nH]1)N(Cc1cccnc1)CC1CCCN(C2CCCCC2)C1 (configuration not stated)	-4%	-6%	-109*	2%	-10%	-25
Cc1nc(SCc2nc3ccccc3[nH]2)c2oc3ccccc3c2n1	?	5%	-9	61%	3%	-16
CCC(=O)N1CCc2cc(S(=O)(=O)NC(Cc3ccccc3)C(=O)NCc3ccc(F)cc3)ccc21 (configuration not stated)	-1%	-16%	nt	0%	-5%	nt
CCOC(=O)/C(=C/c1ccc(OC(F)F)cc1)C1=Nn2c(nnc2-c2ccc(Cl)cc2)SC1	nt	?	-83*	4%	4%	?
CCN1CCN(c2nc3sc4c(c3c(=O)n2-c2ccc(OC)cc2)CCCCC4)CC1	-9%	14%	-71*	4%	-1%	0
Cc1nnc(N2CCCC(C(=O)NCc3ccccc3F)C2)c2nn(-c3ccccc3)c(C)c12 (configuration not stated)	-16%	-9%	-8	-3%	0%	8
CCOC(=O)CC(NC(=O)c1cc2c(=O)n3cccc(C)c3nc2s1)c1ccc(OCC)c(OC)c1 (configuration not stated)	-8%	-6%	nt	-1%	-9%	nt
SMILES	KAT2A inh	RGS4 inhibitor	KCNH2 3.1 inh	Pin1 inhibitor	PGK inhibitor	hERG WT inh
Fc1ccc(C2=Nc3cccc4cccc(c34)N2)cc1	11%	-16%	1	1%	-9%	-2
CN(C)S(=O)(=O)c1ccc2c(c1)N(CC(=O)NCc1ccc(F)cc1)C(=O)CS2	-4%	-12%	nt	2%	i	nt
Cc1ccc(C(=O)COC(=O)CNC(=O)CNC(=O)c2ccc(C)cc2)cc1	-6%	-1%	-85*	-3%	10%	-1
CCc1ccccc1NC(=O)Cn1nc(C(F)(F)F)cc1C1CC1	1%	4%	-78*	4%	3%	-5
CCN(CC)CCCCN1c2ccccc2Sc2ccccc21	-8%	-10%	-73*	0%	2%	9
CCCn1c(N)c(C(=O)CN(C)CC(=O)Nc2cccc(F)c2)c(=O)[nH]c1=O	3%	4%	-79*	3%	-2%	-20
Cc1ccc(C(=O)NC2CCN(CCCC(=O)c3ccc(F)cc3)CC2)cc1	2%	-15%	-34	-1%	-4%	-36
O=C(Cn1ncc2c([nH]c3ccccc32)c1=O)NCC1CCN(Cc2ccc(F)cc2)CC1	0%	-19%	-98*	9%	-10%	-22
Cc1ccc(S(=O)(=O)N2CCCCC2)cc1NC(=O)Cn1ccsc1=N	-1%	-16%	-12	5%	i	11
Nc1ccc2ncccc2c1	-4%	-2%	-118*	-6%	6%	2
Cc1ccccc1C(=O)N1CCN(c2ccc(NC(=O)c3ccc4c(c3)OCCO4)cc2)CC1	0%	-3%	nt	-1%	-1%	-5
C[C@@](N)(C(=O)O)c1cccc(CC(=O)O)c1	-8%	i	nt	nt	nt	nt
COc1ccc(/C=C(\NC(=O)c2ccc(C)cc2)C(=O)NCCCn2ccnc2)cc1OC	-4%	-9%	3	3%	i	2
COc1ccc(C(=O)NC(=S)N(Cc2ccccc2)Cc2ccccc2)cc1	-23%	-35%	-11	-5%	-9%	-102*
COc1ccccc1Nc1nc(N)nc(CN2CCCCC2)n1	-5%	-7%	3	-5%	i	23
O=C1Cc2cc(CCN3CCN(c4nsc5ccccc45)CC3)c(Cl)cc2N1	-8%	17µM*	nt	nt	nt	nt
Cc1ccc(C(=O)N/C(=C\c2ccc(F)cc2)C(=O)NCCCn2ccnc2)cc1	0%	4%	-114*	0%	4%	-95*
O=c1nc(-c2ccccc2Cl)c2cc(F)ccc2[nH]1	-4%	13%	-79*	0%	i	0
